Measured values: PubChem BioAssay (EPA / NIEHS)
Where “and” joins values, the source holds several entries; their conditions need not be identical. Equal entries are not always repeated. Calls of active or inactive are those of the source. Rule for the calls: active = hit-call score of the fitted dose curve at least 0.9, where 1 is the maximum; inactive = score below 0.9.

The compounds below were run against Paired box protein Pax-6 (Homo sapiens) (UniProt P26367) (assay: ATG_Pax6_CIS: Attagene CIS-FACTORIAL HepG2 Assay for human Paired Box 6 (PAX6) (AID 2282956)). Settings: HepG2 CIS-FACTORIAL PAX6 reporter transcription, RNA readout; actives raise or lower the signal.
Protocol: ATG_CIS is a cell-based, multiplexed-readout assay that uses HepG2, a human liver cell line, with measurements taken at 24 hours after chemical dosing in a 24-well plate.ATG_Pax6_CIS is one of 52 assay component(s) measured or calculated from the ATG_CIS assay. It is designed to make measurements of mRNA induction, a form of inducible reporter, as detected with fluorescence intensity signals by Reverse transcription polymerase chain reaction (RT-PCR) and Capillary electrophoresis technology.Data from the assay component ATG_Pax6_CIS was analyzed into 1 assay endpoint. This assay endpoint, ATG_Pax6_CIS, was analyzed with bidirectional fitting relative to DMSO as the negative control and baseline of activity. Using a type of inducible reporter, measures of mRNA for gain or loss-of-signal activity can be used to understand the reporter gene at the transcription factor-level as they relate to the gene PAX6. Furthermore, this assay endpoint can be referred to as a primary readout, because this assay has produced multiple assay endpoints where this one serves a reporter gene function. To generalize the intended target to other relatable targets, this assay endpoint is annotated to the dna binding intended target family, where the subfamily is paired box protein.
Human liver HepG2 cells are transiently transfected with multiple reporter transcription units (MRTUs) in 6-well plates using FuGene 6 reagent (Roche; 3 ml FuGene/1 mg DNA). The MRTU constructs are regulated by a cis-regulating element (promoter). […] A major difference between the CIS and TRANS system is that in CIS activities of endogenous TFs are measured, whereas the TRANS assay evaluates changes in activities of exogenous, chimeric NR-Gal4 proteins. […] At the end of 24 hour incubation, total RNA was isolated using TriZol reagent (Invitrogen). The isolated RNA is then reverse-transcribed using oligo(dT) primer and Mo-MLV reverse transcriptase (Invitrogen) with DNAse I (Ambion) treatment for 30 min. The one-tenth of the produced cDNA was amplified by PCR using Taq DNA polymerase (Invitrogen) and two reporter sequence-specific primers. The PCR products were fluorescently labeled by primer extension with 6-arboxyfluorescein (6-FAM) 5'-labeled reporter sequence-specific primer (2 min at 95 C, 20 s at 68 C and 10 min at 72 C) and these products were digested with 5U of HpaI (New England Biolabs) for 2h at 37 C. The fragments were purified using Qiaquick PCR columns (Qiagen), analyzed on an ABI 3130xL genetic analyzer (Applied Biosystems) with peak positions identified by using a set of X-rhodamine (ROX)-labeled MapMarker1000 molecular weight standards (BioVentures). The raw capillary electrophoresis data was processed using Attagraph software (Attagene).

Paired box protein Pax-6 (Homo sapiens), sequence (P26367 whole entry, looked up): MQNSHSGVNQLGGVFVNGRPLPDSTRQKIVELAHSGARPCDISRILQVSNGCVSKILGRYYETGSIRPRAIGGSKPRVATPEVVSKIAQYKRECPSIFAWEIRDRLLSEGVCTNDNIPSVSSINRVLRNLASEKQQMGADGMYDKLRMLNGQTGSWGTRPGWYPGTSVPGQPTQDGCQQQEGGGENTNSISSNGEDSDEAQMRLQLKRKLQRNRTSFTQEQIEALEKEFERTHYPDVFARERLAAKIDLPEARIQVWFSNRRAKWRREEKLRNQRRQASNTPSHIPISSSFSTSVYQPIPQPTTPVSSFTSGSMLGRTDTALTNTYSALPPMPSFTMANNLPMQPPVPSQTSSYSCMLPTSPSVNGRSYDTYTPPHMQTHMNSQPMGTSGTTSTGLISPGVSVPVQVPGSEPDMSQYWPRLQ

Row | Compound | outcome | AC50
1 | O=C(O)C(F)(F)C(F)(F)C(F)(F)C(F)(F)F | inactive | –
2 | C=CC/C=C/C/C=C/C/C=C/C | inactive | –
3 | CCCCCC=O | inactive | –
4 | CCCCCCCOC(=O)c1ccccc1C(=O)OCCCCCCC | inactive | –
5 | O=C(OCCOCCOCCOC(=O)c1ccccc1)c1ccccc1 | inactive | –
6 | Cc1ccc(S(=O)(=O)OCC(F)(F)C(F)(F)C(F)(F)C(F)(F)C(F)(F)C(F)F)cc1 | inactive | –
7 | Oc1ccc(Nc2ccccc2)cc1 | inactive | –
8 | CCc1ccc(C(c2ccc(CC)cc2)C(Cl)Cl)cc1 | inactive | –
9 | CCCCCCC(C)OC(=O)CCCCC(=O)OC(C)CCCCCC (stereo not given) | inactive | –
10 | CC(C)(C)C(=O)CC(=O)C(F)(F)C(F)(F)C(F)(F)F | inactive | –
11 | OCC(F)(F)C(F)(F)C(F)(F)C(F)(F)C(F)(F)C(F)(F)F | inactive | –
12 | CC(C)c1ccccc1N | inactive | –
13 | FC1CC(F)(F)C(F)(F)C1(F)F (stereo not given) | inactive | –
14 | C#C[C@]1(O)CC[C@H]2[C@@H]3CCc4cc(OC)ccc4[C@H]3CC[C@@]21C | inactive | –
15 | O=C(O)C(F)(F)C(F)(F)C(F)(F)C(F)(F)C(F)(F)C(F)(F)C(F)(F)C(F)(F)C(F)(F)C(F)F | inactive | –
16 | OCC(F)(F)C(F)(F)C(F)(F)C(F)F | inactive | –
17 | COC(=O)C1CCC(C(=O)OC)CC1 (stereo not given) | inactive | –
18 | O=C(O)C(F)(F)C(F)(F)OC(F)(F)F | inactive | –
19 | O=S(=O)(O)c1ccc2ccccc2c1 | inactive | –
20 | O=C(O)C(F)(F)C(F)(F)C(F)(F)C(F)(F)C(F)(F)C(F)(F)C(F)(F)C(F)(F)Cl | – | 59.1 µM (active) and 50 µM (active)

Row | Compound | outcome | AC50
21 | OCC(F)(F)C(F)(F)C(F)(F)C(F)(F)C(F)(F)C(F)F | inactive | –
22 | O=S(=O)(OCC(F)F)C(F)(F)F | inactive | –
23 | FC(F)(F)C(F)(F)C(F)(F)CI | inactive | –
24 | CC(C)(C)c1ccc(OC2CCCCC2O)cc1 (stereo not given) | inactive | –
25 | CCN(Cc1cccc(S(=O)(=O)O)c1)c1ccc(C(=C2C=CC(=[N+](CC)Cc3cccc(S(=O)(=O)O)c3)C=C2)c2ccc(O)cc2S(=O)(=O)[O-])cc1 | inactive | –
26 | N=C(N)C(F)(F)C(F)(F)C(F)(F)C(F)(F)C(F)(F)C(F)(F)C(F)(F)F | inactive | –
27 | Nc1ccc(S(=O)(=O)Nc2nccs2)cc1 | inactive | –
28 | CC(CCl)OP(=O)(OC(C)CCl)OC(C)CCl (stereo not given) | inactive | –
29 | CNC(=S)NC | inactive | –
30 | C=CC(F)(F)C(F)(F)C(F)(F)C(F)(F)C(F)(F)C(F)(F)C(F)(F)C(F)(F)C=C | inactive | –
31 | CO[Si](OC)(c1ccccc1)c1ccccc1 | inactive | –
32 | Nc1ccc(Oc2cccc(Oc3ccc(N)cc3)c2)cc1 | – | 71 µM (active)
33 | FC(F)(F)C(F)(F)C(F)(F)C(F)(F)C(F)(F)C(F)(F)C(F)(F)I | inactive | –
34 | C=CC(F)(F)C(F)(F)C(F)(F)C(F)(F)C(F)(F)C(F)(F)C(F)(F)C(F)(F)F | inactive | –
35 | C=C(C)C(=O)OCC(F)(F)C(F)(F)C(F)(F)C(F)(F)C(F)(F)C(F)(F)C(F)(F)F | inactive | –
36 | O=C(O)C(F)(F)C(F)(F)C(F)(F)C(F)(F)C(F)(F)C(F)(F)C(F)(F)C(F)(F)C(F)(F)C(F)(F)C(F)(F)C(F)(F)F | inactive | –
37 | C(=C(c1ccccc1)c1ccccc1)c1ccccc1 | inactive | –
38 | C=CC(=O)OCC(F)(F)C(F)(F)C(F)(F)C(F)(F)COC(=O)C=C | – | 62.1 µM (active)
39 | CCCCNc1ccccc1 | inactive | –
40 | O=C(CC(=O)C(F)(F)C(F)(F)F)C(F)(F)F | inactive | –
